How the values were obtained:
Test in all cases: log2 ratio of Biotin-Ahx-Ub-VS probe labelling (fragment/DMSO); higher = less target engagement (more negative = stronger competition), active = hit call of the paper (q ≤ 0.05, log2 ratio ≤ -1)
Conditions in all cases: compound concentration: 200 uM; treatment time: 3 h
USP16 = USP16 (UniProt Q9Y5T5)
Outline: (§1)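 Labelled DUBs were enriched with NeutrAvidin, digested with LysC and trypsin, and run by diaPASEF LC-MS/MS. The labelling used Biotin-Ahx-Ub-VS at 0.5 µM final for 1 h on HEK293T lysate (495 µg per sample) previously treated in triplicate with fragment at 200 µM or vehicle for 3 h. Values are average log2 fragment/vehicle ratios by unpaired t-test on global-median-normalised Spectronaut quantities of proteins with ≥2 unique peptides.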

USP19 = target: T1, USP19 (UniProt O94966)
T1 sequence (whole entry): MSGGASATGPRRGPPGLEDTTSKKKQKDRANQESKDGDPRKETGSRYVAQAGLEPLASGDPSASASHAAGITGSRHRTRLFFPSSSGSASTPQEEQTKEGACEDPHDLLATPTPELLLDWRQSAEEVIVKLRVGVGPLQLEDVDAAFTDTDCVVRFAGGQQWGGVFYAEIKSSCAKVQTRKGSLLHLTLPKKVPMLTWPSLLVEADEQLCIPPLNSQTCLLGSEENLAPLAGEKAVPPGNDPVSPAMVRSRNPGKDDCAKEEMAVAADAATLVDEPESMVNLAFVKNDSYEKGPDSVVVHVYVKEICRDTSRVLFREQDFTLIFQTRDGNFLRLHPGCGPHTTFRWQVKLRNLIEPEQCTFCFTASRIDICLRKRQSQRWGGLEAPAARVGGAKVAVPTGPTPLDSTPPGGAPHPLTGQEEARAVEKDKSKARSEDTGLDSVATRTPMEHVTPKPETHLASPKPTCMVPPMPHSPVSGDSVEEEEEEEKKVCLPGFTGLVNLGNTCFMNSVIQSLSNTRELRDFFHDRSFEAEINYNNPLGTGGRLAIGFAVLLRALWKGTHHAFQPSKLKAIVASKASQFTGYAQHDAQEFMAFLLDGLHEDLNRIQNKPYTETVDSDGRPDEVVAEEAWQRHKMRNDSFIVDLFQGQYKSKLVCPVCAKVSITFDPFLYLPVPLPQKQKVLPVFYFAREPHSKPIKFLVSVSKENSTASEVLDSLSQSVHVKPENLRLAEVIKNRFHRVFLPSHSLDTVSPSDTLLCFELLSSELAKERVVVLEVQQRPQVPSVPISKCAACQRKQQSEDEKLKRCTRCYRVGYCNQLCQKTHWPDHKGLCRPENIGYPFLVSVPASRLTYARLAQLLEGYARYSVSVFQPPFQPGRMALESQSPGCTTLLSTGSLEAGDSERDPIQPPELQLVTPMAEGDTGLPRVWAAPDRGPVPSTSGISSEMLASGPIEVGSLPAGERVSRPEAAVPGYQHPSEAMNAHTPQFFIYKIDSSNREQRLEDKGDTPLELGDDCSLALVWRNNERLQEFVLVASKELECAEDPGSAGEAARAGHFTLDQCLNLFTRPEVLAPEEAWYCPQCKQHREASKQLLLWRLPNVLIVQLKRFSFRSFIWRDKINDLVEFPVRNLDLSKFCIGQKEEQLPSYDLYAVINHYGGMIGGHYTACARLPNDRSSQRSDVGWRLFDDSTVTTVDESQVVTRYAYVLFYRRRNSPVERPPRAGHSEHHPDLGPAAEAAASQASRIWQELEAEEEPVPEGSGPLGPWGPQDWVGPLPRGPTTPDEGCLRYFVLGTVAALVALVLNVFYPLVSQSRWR
Outline: as §1

USP24 = USP24 (UniProt Q9UPU5)
Sequence of USP24 (Q9UPU5 whole entry): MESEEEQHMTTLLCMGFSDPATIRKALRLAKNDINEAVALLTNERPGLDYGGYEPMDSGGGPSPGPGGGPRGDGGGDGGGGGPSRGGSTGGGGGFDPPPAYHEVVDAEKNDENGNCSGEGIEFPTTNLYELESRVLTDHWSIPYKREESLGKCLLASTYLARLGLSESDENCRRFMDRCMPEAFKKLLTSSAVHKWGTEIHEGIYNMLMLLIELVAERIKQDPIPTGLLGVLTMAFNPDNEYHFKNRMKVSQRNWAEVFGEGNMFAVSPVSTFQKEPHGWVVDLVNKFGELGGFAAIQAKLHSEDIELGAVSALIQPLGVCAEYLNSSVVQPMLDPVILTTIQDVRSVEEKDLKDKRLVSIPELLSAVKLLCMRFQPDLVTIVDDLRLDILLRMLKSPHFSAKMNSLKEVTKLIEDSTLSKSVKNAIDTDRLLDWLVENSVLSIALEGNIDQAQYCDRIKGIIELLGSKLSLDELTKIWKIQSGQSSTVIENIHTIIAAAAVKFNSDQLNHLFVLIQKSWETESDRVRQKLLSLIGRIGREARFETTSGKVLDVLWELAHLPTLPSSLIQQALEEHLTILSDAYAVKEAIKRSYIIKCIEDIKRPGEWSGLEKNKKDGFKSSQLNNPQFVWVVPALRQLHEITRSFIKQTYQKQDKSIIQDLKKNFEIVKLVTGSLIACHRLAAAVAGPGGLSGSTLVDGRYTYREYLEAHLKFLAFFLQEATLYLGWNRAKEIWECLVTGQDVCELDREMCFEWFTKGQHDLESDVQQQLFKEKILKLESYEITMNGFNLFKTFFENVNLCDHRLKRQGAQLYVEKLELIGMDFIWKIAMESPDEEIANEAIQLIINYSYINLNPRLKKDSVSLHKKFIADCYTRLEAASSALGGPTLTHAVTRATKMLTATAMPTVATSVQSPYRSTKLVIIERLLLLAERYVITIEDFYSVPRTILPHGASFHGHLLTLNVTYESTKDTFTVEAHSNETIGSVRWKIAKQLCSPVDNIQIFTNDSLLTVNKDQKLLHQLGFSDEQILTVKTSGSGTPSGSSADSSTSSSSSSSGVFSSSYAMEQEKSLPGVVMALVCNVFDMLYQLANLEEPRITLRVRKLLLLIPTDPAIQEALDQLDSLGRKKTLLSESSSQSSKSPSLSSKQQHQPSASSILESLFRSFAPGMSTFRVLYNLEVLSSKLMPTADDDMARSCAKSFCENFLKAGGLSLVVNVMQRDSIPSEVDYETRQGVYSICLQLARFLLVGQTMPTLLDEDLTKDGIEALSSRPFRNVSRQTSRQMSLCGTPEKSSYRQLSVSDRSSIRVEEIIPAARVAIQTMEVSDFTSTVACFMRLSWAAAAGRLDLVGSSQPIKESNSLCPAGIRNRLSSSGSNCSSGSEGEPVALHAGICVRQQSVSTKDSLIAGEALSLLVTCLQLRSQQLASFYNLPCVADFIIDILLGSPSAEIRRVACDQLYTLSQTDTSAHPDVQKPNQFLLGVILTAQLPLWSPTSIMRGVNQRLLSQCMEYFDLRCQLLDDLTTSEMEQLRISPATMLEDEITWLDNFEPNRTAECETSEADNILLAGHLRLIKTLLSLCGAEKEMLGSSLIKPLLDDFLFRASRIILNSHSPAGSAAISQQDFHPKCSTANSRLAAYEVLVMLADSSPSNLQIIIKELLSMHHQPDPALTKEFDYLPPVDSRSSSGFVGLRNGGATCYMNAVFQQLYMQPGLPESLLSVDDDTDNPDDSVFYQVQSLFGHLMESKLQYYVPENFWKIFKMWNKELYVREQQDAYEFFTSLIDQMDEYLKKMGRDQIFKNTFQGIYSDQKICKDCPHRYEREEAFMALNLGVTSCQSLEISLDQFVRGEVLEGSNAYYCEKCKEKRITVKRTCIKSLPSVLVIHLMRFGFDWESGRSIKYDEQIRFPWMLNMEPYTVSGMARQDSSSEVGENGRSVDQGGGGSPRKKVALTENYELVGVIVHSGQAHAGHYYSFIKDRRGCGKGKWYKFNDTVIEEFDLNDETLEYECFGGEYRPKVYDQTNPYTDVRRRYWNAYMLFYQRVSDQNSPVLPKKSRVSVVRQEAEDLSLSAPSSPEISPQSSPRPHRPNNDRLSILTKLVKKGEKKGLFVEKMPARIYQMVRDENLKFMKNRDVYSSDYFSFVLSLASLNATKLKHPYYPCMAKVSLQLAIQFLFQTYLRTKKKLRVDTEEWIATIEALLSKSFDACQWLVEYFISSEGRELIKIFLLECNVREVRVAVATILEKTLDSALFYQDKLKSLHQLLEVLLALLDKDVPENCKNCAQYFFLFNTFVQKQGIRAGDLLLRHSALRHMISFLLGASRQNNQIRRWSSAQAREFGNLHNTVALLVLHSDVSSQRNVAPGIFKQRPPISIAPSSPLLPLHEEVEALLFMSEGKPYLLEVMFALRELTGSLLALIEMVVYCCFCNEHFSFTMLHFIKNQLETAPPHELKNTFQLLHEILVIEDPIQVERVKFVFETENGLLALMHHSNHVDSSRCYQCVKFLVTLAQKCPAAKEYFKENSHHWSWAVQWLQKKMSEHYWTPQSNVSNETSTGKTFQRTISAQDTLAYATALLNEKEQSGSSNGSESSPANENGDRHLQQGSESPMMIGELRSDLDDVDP
Outline: as §1

USP25 = target: T2, USP25 (UniProt Q9UHP3)
T2 sequence (whole entry): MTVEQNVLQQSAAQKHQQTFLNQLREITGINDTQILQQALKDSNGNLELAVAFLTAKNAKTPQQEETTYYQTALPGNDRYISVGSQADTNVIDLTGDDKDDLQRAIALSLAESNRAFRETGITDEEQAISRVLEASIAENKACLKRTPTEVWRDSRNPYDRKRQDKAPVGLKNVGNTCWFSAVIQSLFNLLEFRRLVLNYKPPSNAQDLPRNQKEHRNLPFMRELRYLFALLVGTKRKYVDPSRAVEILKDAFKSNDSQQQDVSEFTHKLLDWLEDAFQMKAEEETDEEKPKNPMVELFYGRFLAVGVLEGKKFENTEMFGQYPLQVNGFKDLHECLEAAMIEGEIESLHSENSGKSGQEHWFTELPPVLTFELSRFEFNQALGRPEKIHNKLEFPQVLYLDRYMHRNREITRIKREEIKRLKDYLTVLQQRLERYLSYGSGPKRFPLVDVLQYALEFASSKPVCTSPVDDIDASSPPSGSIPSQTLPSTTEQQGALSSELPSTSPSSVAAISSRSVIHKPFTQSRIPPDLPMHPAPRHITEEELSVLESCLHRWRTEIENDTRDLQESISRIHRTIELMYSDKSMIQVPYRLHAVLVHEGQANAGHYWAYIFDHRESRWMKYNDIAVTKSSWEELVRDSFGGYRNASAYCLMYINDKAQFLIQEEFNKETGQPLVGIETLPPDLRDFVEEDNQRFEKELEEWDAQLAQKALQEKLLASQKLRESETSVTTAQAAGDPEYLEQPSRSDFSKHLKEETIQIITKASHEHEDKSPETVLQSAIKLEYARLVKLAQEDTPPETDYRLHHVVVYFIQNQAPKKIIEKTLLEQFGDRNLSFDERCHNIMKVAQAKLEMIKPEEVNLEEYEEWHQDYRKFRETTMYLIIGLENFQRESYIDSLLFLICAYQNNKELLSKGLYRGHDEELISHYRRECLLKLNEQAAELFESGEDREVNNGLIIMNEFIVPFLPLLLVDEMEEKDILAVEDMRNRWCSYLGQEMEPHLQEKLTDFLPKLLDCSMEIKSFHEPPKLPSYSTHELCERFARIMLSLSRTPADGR
Outline: as §1

USP28 = target: T3, USP28 (UniProt Q96RU2)
T3 sequence (whole entry): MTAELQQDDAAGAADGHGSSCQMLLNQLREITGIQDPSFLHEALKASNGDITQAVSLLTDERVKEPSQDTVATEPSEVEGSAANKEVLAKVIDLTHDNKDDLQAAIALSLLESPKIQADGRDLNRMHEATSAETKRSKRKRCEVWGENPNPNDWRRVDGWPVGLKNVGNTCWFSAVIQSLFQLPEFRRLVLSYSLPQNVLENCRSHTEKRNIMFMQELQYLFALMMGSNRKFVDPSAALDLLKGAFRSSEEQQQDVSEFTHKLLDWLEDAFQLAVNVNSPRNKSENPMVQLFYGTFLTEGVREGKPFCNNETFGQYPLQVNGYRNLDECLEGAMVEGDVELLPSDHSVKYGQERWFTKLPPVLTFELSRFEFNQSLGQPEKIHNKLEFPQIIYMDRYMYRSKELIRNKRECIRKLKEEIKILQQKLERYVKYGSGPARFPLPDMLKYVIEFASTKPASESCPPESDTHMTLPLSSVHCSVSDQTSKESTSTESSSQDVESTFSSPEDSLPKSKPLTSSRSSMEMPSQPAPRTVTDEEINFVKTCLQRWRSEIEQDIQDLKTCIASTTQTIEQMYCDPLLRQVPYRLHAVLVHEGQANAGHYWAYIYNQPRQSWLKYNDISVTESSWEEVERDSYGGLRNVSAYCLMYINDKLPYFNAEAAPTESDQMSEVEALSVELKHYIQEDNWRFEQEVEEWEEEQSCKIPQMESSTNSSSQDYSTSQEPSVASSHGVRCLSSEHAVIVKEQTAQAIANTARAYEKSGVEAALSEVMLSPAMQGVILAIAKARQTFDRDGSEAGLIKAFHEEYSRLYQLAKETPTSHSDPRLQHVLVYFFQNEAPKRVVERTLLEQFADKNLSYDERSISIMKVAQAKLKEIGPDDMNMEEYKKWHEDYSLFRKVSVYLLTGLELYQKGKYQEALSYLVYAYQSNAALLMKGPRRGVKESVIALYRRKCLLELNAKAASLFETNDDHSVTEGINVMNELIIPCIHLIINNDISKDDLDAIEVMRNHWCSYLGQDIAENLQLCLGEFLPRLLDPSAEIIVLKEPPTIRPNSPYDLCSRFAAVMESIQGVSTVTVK
Outline: as §1

Measured: log2 ratio of Biotin-Ahx-Ub-VS probe labelling

Sequence of USP16 (Q9Y5T5 whole entry, looked up, the tested form may be a part): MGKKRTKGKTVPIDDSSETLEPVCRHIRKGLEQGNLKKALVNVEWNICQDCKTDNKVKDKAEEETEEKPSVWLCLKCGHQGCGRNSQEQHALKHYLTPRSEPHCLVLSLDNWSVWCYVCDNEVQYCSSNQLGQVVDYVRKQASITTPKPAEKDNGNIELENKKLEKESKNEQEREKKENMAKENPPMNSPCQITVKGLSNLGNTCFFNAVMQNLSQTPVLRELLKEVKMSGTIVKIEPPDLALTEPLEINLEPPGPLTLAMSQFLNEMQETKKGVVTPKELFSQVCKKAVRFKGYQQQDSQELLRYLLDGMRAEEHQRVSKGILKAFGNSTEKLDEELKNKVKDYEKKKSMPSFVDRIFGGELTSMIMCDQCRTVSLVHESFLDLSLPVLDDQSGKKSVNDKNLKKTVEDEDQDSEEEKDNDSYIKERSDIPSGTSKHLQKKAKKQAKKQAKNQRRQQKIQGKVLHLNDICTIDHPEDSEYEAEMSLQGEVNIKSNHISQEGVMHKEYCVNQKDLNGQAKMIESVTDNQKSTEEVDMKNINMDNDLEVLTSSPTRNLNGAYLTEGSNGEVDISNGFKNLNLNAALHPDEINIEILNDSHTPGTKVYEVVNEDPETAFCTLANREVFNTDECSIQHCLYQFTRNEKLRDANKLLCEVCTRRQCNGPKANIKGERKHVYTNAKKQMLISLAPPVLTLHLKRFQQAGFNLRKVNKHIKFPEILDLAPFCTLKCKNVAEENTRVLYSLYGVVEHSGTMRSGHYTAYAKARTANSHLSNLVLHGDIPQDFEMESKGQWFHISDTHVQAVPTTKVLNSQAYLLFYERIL

NC(=O)C1CCCCN1C(=O)CCl (stereo not given)
inactive: USP16 0.0843 | USP19 -0.231 | USP24 -0.241 | USP25 -0.267 | USP28 -0.652

Reference: the supplement of paper PMC11732987, “Enantioselective OTUD7B fragment discovery through chemoproteomics screening and high-throughput optimisation” (Communications Chemistry, 2025)
